Measured values published in PubChem BioAssay AID1159580 (chemical genetic matrix, 2015).
“And” between values parts separate entries of the source, which are not always exact repeats. Identical values can stand only once. In all, about 5,500 compounds went through this assay and about 2,000 (36%) were called active. Another 18% or so got no clear call; they are omitted. Rule as the data show it: active = normalized growth mostly below about 0.91 (no sharp cut-off); inconclusive = no clear call, values can overlap the other calls; inactive = mostly above about 0.92. Some of the results follow.

Assay: chemical genetic growth profiling, strain panel (AID 1159580);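 also: tested at 20 µM; growth read once vehicle control cultures reached saturation at 30 °C; 1 = growth at the plate median or of vehicle wells; lower values mean less growth of the strain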
Details: S. cerevisiae deletion strains, growth OD

Measured: normalized growth

CC(=O)OCC(=O)[C@H]1CCC2C3CCC4=CC(=O)CC[C@]4(C)C3CC[C@@]21C (stereo partly drawn)
active: locus YAL013W, strain DEP1, stronger effect = lower value 0.886 | locus YDL074C, strain BRE1, stronger effect = lower value 0.777 | locus YDL134C, strain PPH21, stronger effect = lower value 0.826 | locus YDR162C, strain NBP2, stronger effect = lower value 0.78 | locus YDR392W, strain spt3, stronger effect = lower value 0.56 | locus YDR502C, strain sam2, stronger effect = lower value 0.899 | locus YER155C, strain BEM2 (second series), stronger effect = lower value 0.835 | locus YER155C, strain BEM2, stronger effect = lower value 0.92 | locus YER167W, strain BCK2, stronger effect = lower value 0.829 | locus YGR135W, strain pre9, stronger effect = lower value 0.84 | locus YGR252W, strain gcn5, stronger effect = lower value 0.72 | locus YIL066C, strain RNR3, stronger effect = lower value 0.809 | locus YIR030C, strain dcg1, stronger effect = lower value 0.927 | locus YJR043C, strain POL32, stronger effect = lower value 0.797 | locus YKR001C, strain vps1, stronger effect = lower value 0.777 | locus YLR330W, strain CHS5, stronger effect = lower value 0.864 | locus YLR342W, strain FKS1 (second series), stronger effect = lower value 0.726 | locus YLR418C, strain cdc73, stronger effect = lower value 0.691 | locus YML032C, strain rad52, stronger effect = lower value 0.896 | locus YNL298W, strain CLA4, stronger effect = lower value 0.893 | locus YNL307C, strain MCK1, stronger effect = lower value 0.596 | locus YOL147C, strain pex11, stronger effect = lower value 0.93 | locus YOR144C, strain elg1, stronger effect = lower value 0.929 | locus YOR184W, strain ser1, stronger effect = lower value 0.759 | locus YOR270C, strain vph1, stronger effect = lower value 0.734 | locus YPR167C, strain met16, stronger effect = lower value 0.921
inactive: locus YAL021C, strain ccr4, stronger effect = lower value 0.94 | locus YAL026C, strain drs2, stronger effect = lower value 0.978 | locus YAL030W, strain snc1, stronger effect = lower value 0.979 | locus YBL061C, strain skt5, stronger effect = lower value 0.967 | locus YBR009C, strain hhf1, stronger effect = lower value 0.986 | locus YBR021W, strain FUR4, stronger effect = lower value 0.898 | locus YBR023C, strain chs3, stronger effect = lower value 0.94 | locus YBR171W, strain sec66, stronger effect = lower value 0.927 | locus YBR229C, strain ROT2, stronger effect = lower value 0.969 | locus YBR231C, strain swc5, stronger effect = lower value 1 | locus YBR279W, strain paf1, stronger effect = lower value 0.976 | locus YCL011C, strain gbp2, stronger effect = lower value 0.969 | locus YCL016C, strain dcc1, stronger effect = lower value 0.961 | locus YCL029C, strain bik1, stronger effect = lower value 0.957 | locus YCL061C, strain MRC1, stronger effect = lower value 0.984 | locus YCL069W, strain vba3, stronger effect = lower value 0.98 | locus YCR088W, strain abp1, stronger effect = lower value 0.972 | locus YDL005C, strain med2, stronger effect = lower value 0.964 | locus YDL035C, strain GPR1, stronger effect = lower value 0.86 | locus YDL040C, strain nat1, stronger effect = lower value 0.973 | locus YDL101C, strain DUN1, stronger effect = lower value 0.961 | locus YDL185W, strain tfp1, stronger effect = lower value 0.949 | locus YDL192W, strain arf1, stronger effect = lower value 0.935 | locus YDR001C, strain nth1, stronger effect = lower value 0.972 | locus YDR069C, strain doa4, stronger effect = lower value 0.967 | locus YDR101C, strain arx1, stronger effect = lower value 0.954 | locus YDR137W, strain rgp1, stronger effect = lower value 1.11 | locus YDR159W, strain sac3, stronger effect = lower value 0.885 | locus YDR195W, strain ref2 1.07 | locus YDR297W, strain sur2, stronger effect = lower value 0.975 | locus YDR318W, strain mcm21, stronger effect = lower value 0.929 | locus YDR334W, strain swr1, stronger effect = lower value 0.971 | locus YDR335W, strain msn5, stronger effect = lower value 0.988 | locus YDR388W, stronger effect = lower value 0.94 | locus YEL003W, strain gim4, stronger effect = lower value 0.994 | locus YEL037C, strain rad23, stronger effect = lower value 0.977 | locus YEL061C, strain CIN8 (second series), stronger effect = lower value 0.977 | locus YEL061C, strain CIN8, stronger effect = lower value 0.944 | locus YER015W, strain faa2, stronger effect = lower value 0.969 | locus YER016W, strain bim1, stronger effect = lower value 0.962 | locus YER110C, stronger effect = lower value 0.943 | locus YER111C, strain swi4, stronger effect = lower value 0.971 | locus YFR010W, strain ubp6, stronger effect = lower value 0.994 | locus YGL078C, strain dbp3, stronger effect = lower value 0.961 | locus YGL086W, strain mad1, stronger effect = lower value 0.934 | locus YGL167C, strain pmr1, stronger effect = lower value 0.951 | locus YGL173C, strain kem1, stronger effect = lower value 0.948 | locus YGL227W, strain vid30, stronger effect = lower value 0.992 | locus YGL240W, strain doc1, stronger effect = lower value 0.95 | locus YGL248W, strain PDE1, stronger effect = lower value 0.927 | locus YGL253W, strain hxk2, stronger effect = lower value 0.919 | locus YHR013C, strain ard1, stronger effect = lower value 0.997 | locus YHR027C, strain rpn1, stronger effect = lower value 0.996 | locus YHR030C, strain SLT2, stronger effect = lower value 0.944 and 1.02 | locus YHR079C, strain IRE1 (second series), stronger effect = lower value 0.956 | locus YHR079C, strain IRE1, stronger effect = lower value 1.02 | locus YHR094C, strain hxt1, stronger effect = lower value 0.956 | locus YHR129C, strain ARP1, stronger effect = lower value 0.944 | locus YHR142W, strain chs7, stronger effect = lower value 0.944 | locus YHR200W, strain rpn10, stronger effect = lower value 0.924 | locus YIL073C, strain SPO22, stronger effect = lower value 0.828 | locus YIL125W, strain kgd1, stronger effect = lower value 0.955 | locus YJL092W, strain hpr5, stronger effect = lower value 0.976 | locus YJL095W, strain BCK1 (second series), stronger effect = lower value 0.965 | locus YJL115W, strain asf1, stronger effect = lower value 0.984 | locus YJL129C, strain trk1, stronger effect = lower value 0.931 | locus YJL134W, strain LCB3, stronger effect = lower value 0.976 | locus YJL154C, strain vps35, stronger effect = lower value 0.98 | locus YJL164C, strain tpk1, stronger effect = lower value 0.978 | locus YJL166W, strain qcr8, stronger effect = lower value 0.989 | locus YJL168C, strain set2, stronger effect = lower value 0.96 | locus YJL187C, strain SWE1 (second series), stronger effect = lower value 0.935 | locus YJR066W, strain TOR1, stronger effect = lower value 0.956 | locus YKL009W, strain mrt4, stronger effect = lower value 0.909 | locus YKL068W, stronger effect = lower value 0.956 | locus YKL085W, strain MDH1 (second series), stronger effect = lower value 0.934 | locus YKL085W, strain MDH1, stronger effect = lower value 0.934 | locus YKL160W, strain elf1, stronger effect = lower value 0.964 | locus YKR026C, strain gcn3, stronger effect = lower value 0.977 | locus YKR091W, strain srl3, stronger effect = lower value 0.98 | locus YLL001W, strain dnm1, stronger effect = lower value 0.985 | locus YLL026W, stronger effect = lower value 0.992 | locus YLL041C, strain sdh2, stronger effect = lower value 0.986 | locus YLR027C, strain aat2, stronger effect = lower value 0.97 | locus YLR039C, strain RIC1, stronger effect = lower value 0.772 | locus YLR058C, strain SHM2, stronger effect = lower value 0.942 | locus YLR102C, strain apc9, stronger effect = lower value 0.956 | locus YLR113W, strain HOG1, stronger effect = lower value 0.951 | locus YLR221C, strain rsa3, stronger effect = lower value 0.972 | locus YLR258W, strain gsy2, stronger effect = lower value 0.958 | locus YLR262C, strain YPT6 (second series), stronger effect = lower value 1.04 | locus YLR262C, strain YPT6, stronger effect = lower value 0.754 | locus YLR268W, strain sec22, stronger effect = lower value 0.919 | locus YLR320W, strain mms22, stronger effect = lower value 0.881 | locus YLR342W, strain FKS1, stronger effect = lower value 0.926 | locus YLR357W, strain rsc2, stronger effect = lower value 1.02 | locus YLR370C, strain arc18, stronger effect = lower value 0.958 | locus YLR371W, strain rom2, stronger effect = lower value 0.966 | locus YLR384C, strain iki3, stronger effect = lower value 0.987 | locus YML016C, strain PPZ1, stronger effect = lower value 0.962 | locus YML120C, strain ndi1, stronger effect = lower value 0.979 | locus YML124C, strain tub3, stronger effect = lower value 0.938 | locus YMR058W, strain fet3, stronger effect = lower value 0.959 | locus YMR078C, strain ctf18, stronger effect = lower value 0.923 | locus YMR125W, strain sto1, stronger effect = lower value 0.986 | locus YMR129W, stronger effect = lower value 0.985 | locus YMR205C, strain PFK2, stronger effect = lower value 0.909 | locus YMR223W, strain ubp8, stronger effect = lower value 0.905 | locus YMR231W, strain pep5, stronger effect = lower value 0.988 | locus YMR307W, strain GAS1, stronger effect = lower value 0.744 | locus YNL067W, strain RPL9B, stronger effect = lower value 0.965 | locus YNL071W, strain lat1, stronger effect = lower value 0.923 | locus YNL153C, strain GIM3, stronger effect = lower value 0.962 | locus YNL183C, strain NPR1, stronger effect = lower value 0.961 | locus YNL209W, strain ssb2, stronger effect = lower value 0.979 | locus YNL233W, strain BNI4, stronger effect = lower value 0.871 | locus YNL248C, strain rpa49, stronger effect = lower value 0.945 | locus YNL250W, strain rad50, stronger effect = lower value 0.978 | locus YNL271C, strain bni1, stronger effect = lower value 0.938 | locus YNL322C, strain KRE1 (second series), stronger effect = lower value 0.951 | locus YNR049C, strain mso1, stronger effect = lower value 0.989 | locus YNR052C, strain pop2, stronger effect = lower value 0.986 | locus YOL012C, strain htz1 1.17 | locus YOR001W, strain rrp6, stronger effect = lower value 0.999 | locus YOR061W, strain CKA2, stronger effect = lower value 0.943 | locus YOR069W, strain VPS5, stronger effect = lower value 0.983 | locus YOR070C, strain gyp1, stronger effect = lower value 0.974 | locus YOR080W, strain dia2, stronger effect = lower value 0.987 | locus YOR083W, strain WHI5, stronger effect = lower value 0.9 | locus YOR106W, strain vam3, stronger effect = lower value 0.941 | locus YOR136W, strain idh2, stronger effect = lower value 0.965 | locus YOR231W, strain MKK1, stronger effect = lower value 0.983 | locus YOR265W, strain rbl2, stronger effect = lower value 0.98 | locus YOR290C, strain snf2, stronger effect = lower value 0.961 | locus YOR316C, strain cot1, stronger effect = lower value 0.947 | locus YPL051W, strain arl3, stronger effect = lower value 0.968 | locus YPL055C, strain LGE1, stronger effect = lower value 0.861 | locus YPL078C, strain atp4, stronger effect = lower value 0.903 | locus YPL106C, strain sse1, stronger effect = lower value 1.04 | locus YPL240C, strain hsp82, stronger effect = lower value 0.982 | locus YPL241C, strain CIN2, stronger effect = lower value 0.963 | locus YPL256C, strain CLN2, stronger effect = lower value 1.01 | locus YPR119W, strain clb2, stronger effect = lower value 0.948 | locus YPR141C, strain kar3, stronger effect = lower value 0.954 | locus YPR163C, strain tif3, stronger effect = lower value 0.916 | strain wtn01, stronger effect = lower value 0.949
0.752 (active) and 0.988 (inactive): locus YJL095W, strain BCK1, stronger effect = lower value
